# GC-A act = GC-A (human) enzyme activation | HEK293 GC-A cells, cGMP TR-FRET, EC30 ANP; 0% at EC30 ANP, 100% saturating ANP | P16066 | AID 1671463 | hit rate 0.14% among 370,000 | activation, % at 10 µM; in the data active = activation above about 40%
# NPR2 activator = GC-B (human) receptor activation | HEK293-GC-B cells, CNP EC30, cGMP TR-FRET; 0% at EC30 CNP, 100% saturating CNP | activation, % at 10 µM | hit rate 0.11% among 370,000;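 active = activation at 10 µM reaching about 35% in either raw or pattern-adjusted values, limit read from the data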
# KLK7 zymogen act = activates the human kallikrein-7 zymogen | hit rate 0.9% among 370,000 | activation, % at 7 µM | purified proKLK7, EDANS-DABCYL substrate fluorescence; 100% is mature enzyme control, 0% vehicle | P49862;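 active = activation above the mean of all tested compounds plus 3 SD, computed per campaign excluding outliers beyond control limits, cut at about 13% in these data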
# ADAM10 inh = inhibits human ADAM10 | inhibition, % at 7 µM | hit rate 0.62% among 370,000 | recombinant ADAM10, EDANS/DABCYL FRET peptide cleavage, 3 h;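 active = inhibition above a per-campaign cutoff equal to the mean of compounds falling between control-based bounds plus 3 SD, cut at about 20% in these data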;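 note: 0% = DMSO wells while the 100% control is not disclosed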
# ADAM17 inh = inhibitors of human ADAM17 | P78536 | recombinant ADAM17, EDANS/DABCYL FRET peptide cleavage | inhibition, % at 6.95 µM | hit rate 0.83% among 370,000;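 active = inhibition above the mean of compounds lying between control limits plus 3 SD, set per campaign, cut at about 8.5% in these data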;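 note: 0% = DMSO-only wells as the low control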
# An asterisk follows results filed as active; i = inactive. Only some compounds are listed: those with a hit (about 2.2% of all), similar ones and a draw of the others.
SMILES,GC-A act,NPR2 activator,KLK7 zymogen act,ADAM10 inh,ADAM17 inh
O=C(Nc1cccc(Cl)c1)Nc1cc(S(=O)(=O)N2CCCCC2)ccc1Cl,0,13,0,22*,9.9*
O=C(O)C1CCN(C(=O)c2ccccc2N2C(=O)[C@@H]3Cc4c([nH]c5ccccc45)C(c4cccc(Cl)c4)N3C2=O)CC1 (some centres not stated),53*,58*,0,-86,-24
COc1cc(C(=O)Nc2sc3c(c2C(=O)NCc2ccco2)CCCC3)cc(OC)c1OC,29,41*,0,-10,-4
Cc1ccc2c(c1)[C@H]1[C@H](CO2)[C@H](c2ccccc2)[C@]2(C)C(=O)Nc3ccc(Cl)cc3C(=O)N12,-10,0,-2,29*,11*
COC(=O)c1ccc2nc(-c3ccc(C)cc3)c(Cc3ccccc3)n2c1,27,39*,-3,-75,-17
CCOc1ccc(/C=N/n2c(-c3n[nH]c4c3CCC4)n[nH]c2=S)cc1,0,-13,1,0,-3
O=C1C=CC(=Nc2ccc3c(c2)C(=O)c2ccccc2-3)O1,-2,-6,0,11,12*
COC(=O)Cc1c(C)c2ccc(OC(C)C)cc2oc1=O,5,2,8,i,-324
COc1ccc(CCNC(=O)Nc2ccc3c(c2)c(=O)n(C)n3Cc2ccc(F)cc2)cc1OC,3,-3,12,i,-386
COc1ccccc1-c1cc(C(F)(F)F)nc(S(=O)(=O)CCCC(=O)NCc2ccc(F)cc2)n1,75*,12,-9,-42,-15
O=C(OCc1cn(Cc2ccccc2C(F)(F)F)nn1)N1CCOCC1,1,-6,1,4,0
O=C(CN1CCc2onc(-c3cccc(-n4cc(CO)nn4)c3)c2C1=O)N1CCOCC1,1,-2,0,-3,1
C=CCn1c(=O)c2c3c(sc2n2c(Nc4ccc(OC)cc4)nnc12)CCCC3,48*,54*,0,9,5
CCCCNS(=O)(=O)/C=C/c1ccc(F)cc1CNC(=O)OC(C)(C)C,-1,0,0,2,1
Cc1ccc(Cc2c(-c3ccc(Br)cc3)nc3cc(C)ccn23)cc1,34,46*,0,-24,-6
Cc1c(C)n(Cc2ccc(-c3ccccc3C(=O)O)cc2)c2ccc(C(=O)N[C@@H](C)c3ccc(Br)cc3)cc12,-21,-7,1,5,0
CCn1c(C)cc(/C=C2\NC(=O)N(Cc3ccc(Cl)cc3)C2=O)c1C,19,49*,0,-28,-10
Cc1ccccc1OCc1n[nH]c(=S)n1-c1cccc(Cl)c1,-4,-9,0,18,3
COCc1cc(N2CCNC[C@@H]2C)ccc1N1CCN(Cc2ccccc2)[C@H](C)C1,3,1,0,-12,-6
Fc1ccc(-c2ccnc3nc(N4CCOCC4)nn23)cc1,5,-3,22*,-400,-104
CCC(=O)OCCCN1C(=O)CCC12CCC(C)CC2 (configuration not stated),4,-2,0,3,0
Cc1ccc(/C=C2/NC(=O)N(Cc3ccccc3)C2=O)o1,40,46*,1,-9,-1
Oc1ccc(C[C@H]2CN([C@@H](Cc3ccc(O)cc3)CN3CCC[C@@H]3CN3C(=S)NC[C@@H]3Cc3ccccc3)C(=S)N2CCc2ccccc2)cc1,-5,2,0,8,3
CC(C)N1CCCCC(NC(=O)c2ccc(F)cc2)C1=O (configuration not stated),4,2,0,-3,1
Cc1cccc(Nc2nc(N)c([N+](=O)[O-])c(N3CCCC(C)C3)n2)c1 (configuration not stated),10,3,0,17,9.0*
N#Cc1ccc(-c2nc3ccc(Br)cn3c2Cc2ccccc2)cc1,29,35*,-1,-12,-2
COc1ccc(NC(=O)c2cc(-c3cc(Cl)ccc3OC)n[nH]2)c(C)c1,75*,88*,0,-2,1
Cc1ccc(O)c(C(=O)c2cc(C#N)c(=O)n(-c3nccs3)c2)c1,13,11,17*,-52,-21
